From PubChem BioAssay
Cruzain noTriton – cruzain (T. cruzi) inhibition without detergent; Potency, µM, for the others: max response, negative = inhibition, usual class: inhibitors; P25779; 200,000 compounds, 2.3% hits; purified cruzain, Z-FR-AMC fluorescence, no detergent;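 further: plate controls were enzyme without inhibitor for no effect and buffer without enzyme for full effect; nearly all actives have a fitted effect of over 40% in size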
Target sequence (P25779 123-467 limits assumed): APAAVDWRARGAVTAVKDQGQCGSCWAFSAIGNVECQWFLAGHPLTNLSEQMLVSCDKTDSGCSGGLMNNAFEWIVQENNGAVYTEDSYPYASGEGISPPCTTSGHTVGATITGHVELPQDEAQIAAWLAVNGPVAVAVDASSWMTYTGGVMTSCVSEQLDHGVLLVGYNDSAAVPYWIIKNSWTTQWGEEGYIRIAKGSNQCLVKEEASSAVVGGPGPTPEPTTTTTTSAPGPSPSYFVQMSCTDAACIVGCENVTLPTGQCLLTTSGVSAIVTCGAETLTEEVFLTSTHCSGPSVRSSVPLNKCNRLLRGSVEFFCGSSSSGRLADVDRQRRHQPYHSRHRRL
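Detergent-free condition (0.00005% Triton X-100) in acetate buffer pH 5.5 with DTT. 1.5 nM enzyme and compound were pre-mixed 15 min, then 2 uM Z-FR-AMC substrate added; reaction progress from fluorescence change between first and third reads (60 s).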
Cruzain Triton – inhibitors of Trypanosoma cruzi cruzain with detergent; P25779; purified cruzain, Z-FR-AMC fluorescence, 0.01% Triton; Potency, µM, for inactives: max response, negative = inhibition, usual class: inhibitors; 200,000 compounds, 0.43% hits; AID 1478;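 further: plate controls were neutral wells for no effect and buffer without enzyme for full effect; nearly all actives have a fitted effect of over 40% in size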
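Cruzain (1.5 nM) preincubated 15 min at RT with compound in 100 mM sodium acetate pH 5.5, 5 mM DTT, 0.01% Triton X-100. Reaction started with 2 uM Z-FR-AMC; AMC fluorescence (ex 360/em 450 nm) change over 60 s gave rate.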
* = called active by the depositor; ? = inconclusive. The list is not random: actives were taken first. Their share in the collection is about 2.6%. The call rests on the fitted dose curve; in most records, active means well fitted curve in the direction sought with a large enough effect; inconclusive means small, poorly fitted or top-dose-only effect, or another doubt; inactive means no such curve, though single readings can be large; an effect the other way counts as inactive or inconclusive. Potency means the concentration at half of the fitted maximal effect.

SMILES	Cruzain noTriton	Cruzain Triton
Cc1ccc(NC(=O)c2cnn3c(C(F)F)cc(-c4ccccc4)nc23)cc1F	0%	-3%
COc1ccccc1NC(=O)c1sc2nc3c(c(C(F)(F)F)c2c1N)CN(C(C)=O)CC3	-5%	-3%
Cc1c(NC(=O)C(C)OC(=O)c2cccs2)c(=O)n(-c2ccccc2)n1C (stereo unspecified)	-7%	-1%
CCc1ccc(NC(=O)Cn2cc(S(=O)(=O)N3CCCC3)c(S(=O)(=O)N3CCCC3)c2)cc1	7%	-3%
O=C(Nc1cccc(S(=O)(=O)Nc2ccccc2Cl)c1)c1ccc(Cl)nc1	0%	-4%
O=C(COc1ccc2ccccc2c1)NC1CC(=O)N(c2ccc(F)cc2)C1 (stereo unspecified)	11%	-3%
COc1ccc2[nH]cc(CCNc3ccnc(-c4ccc5c(c4)OCO5)n3)c2c1	?	-1%
Cc1cc2cc(CNC(=O)c3cc4ccccc4o3)ccc2n1C	25µM*	-4%
Cc1c(C(=O)OCc2nc3scc(-c4ccccc4)c3c(=O)[nH]2)cccc1[N+](=O)[O-]	?	-5%
COc1cccc(C(=O)Nc2nc(-c3ccc(S(=O)(=O)N4CCOCC4)cc3)cs2)c1	?	0%
Cc1ccccc1OCc1nnc(SCC(=O)Nc2ccc3c(c2)OCO3)n1C	5%	-3%
COC(=O)c1ccc2c(c1)c(C#Cc1ccccc1)c(-c1ccccc1)n2C	18µM*	-3%
CCCC/C=C/C(NC(=O)c1ccc(C(F)(F)F)cc1)c1ccccc1 (stereo unspecified)	2%	1%
CC(CNC(=O)CCCn1c(=O)c2cccn2c2ccc(F)cc21)c1ccccc1 (stereo unspecified)	16µM*	-3%
COc1ccc(N(C(=O)c2cccc(C)c2)S(=O)(=O)c2ccc3c(c2)n(C)c(=O)n3C)cc1	?	-5%
CC(C)c1ccc(N2C(=O)NC(=O)/C(=C/c3cnc(-c4ccccc4)nc3)C2=O)cc1	-4%	-7%
Cc1ccc2nc(-c3ccc(NS(=O)(=O)c4ccccc4)cc3)sc2c1	-19%	-5%
Cc1cc(Nc2cccc(F)c2)nc(NCc2ccccc2)n1	6%	-7%
C#CC(C)(CC)NC(=O)Cn1nnc(-c2ccc(OCc3ccccc3F)cc2)n1 (stereo unspecified)	6%	-4%
CCc1ccccc1NC(=O)CSc1nnc(-c2cc(OC)c(OC)c(OC)c2)o1	-1%	-4%
Fc1ccc(N2CCN(c3ncnc4onc(-c5ccc(Cl)cc5)c34)CC2)cc1	4%	-8%
COc1ccc(NC(=O)CC2C(=O)N(c3ccc(OC)cc3)C(=O)N2CCC2=CCCCC2)cc1 (stereo unspecified)	5%	-2%
O=C(Nc1nc(-c2ccccc2)cs1)C1COc2ccccc2O1 (stereo unspecified)	25µM*	-3%
CCOC(=O)c1sc(NC(=O)Nc2ccc(Cl)cc2)cc1C	-8%	-2%
C=CCOc1ccc2cccc(/C=N/NC(=O)c3cc4cc([N+](=O)[O-])ccc4s3)c2c1	6.3µM*	0%
SMILES	Cruzain noTriton	Cruzain Triton
O=C(Cn1ncc2c(Cl)cccc21)NCc1cccc(Br)c1	-1%	-3%
COc1cccc(CNC(=O)C2CCN(c3nnc(-n4c(C)ccc4C)s3)CC2)c1OC	13%	-1%
Cc1ccc(CN2CCSc3ccc(C(=O)NCCc4ccccc4)cc32)cc1	-28%	-11%
CNC(=O)C1CCC(Cn2c(=O)c3sccc3n(CC(=O)Nc3ccc(C)cc3C)c2=O)CC1 (stereo unspecified)	-2%	-1%
COc1cccc(NC(=O)Cn2cc(S(=O)(=O)N3CCCC3)c(S(=O)(=O)N3CCCC3)c2)c1	0%	-3%
Cc1cnc(CNc2nc(-c3ccc(C(=O)N(C)C)cc3)nc3ccccc23)cn1	-3%	-2%
COc1cc(Br)c(C2CC(=O)Nc3cc(OC)c(OC)c(OC)c32)cc1OC (stereo unspecified)	?	-3%
Cc1ccc(Cl)cc1-n1ncc2c(Nc3cccc(C)c3C)ncnc21	6%	-9%
CCOCCCNC(=O)c1c[nH]c2ccc(S(=O)(=O)Nc3cccc(Cl)c3C)cc2c1=O	22%	-9%
O=C(OCC(=O)c1ccc([N+](=O)[O-])cc1)/C(=C/c1ccc(Cl)cc1)NC(=O)c1ccccc1	16µM*	2.8µM*
CSc1nc(=O)c2c(n1C)NC(=O)CC2c1cc(F)cc(F)c1 (stereo unspecified)	4%	-1%
CCOc1ccc(S(=O)(=O)c2c(C(=O)c3ccc(CC)cc3)cnc3ccc(C)cc23)cc1	20µM*	-4%
CCCOc1ccccc1NC(=O)CC1Nc2ccccc2NC1=O (stereo unspecified)	13µM*	-4%
CCOC(=O)c1cccc(Nc2ccc3cc(S(=O)(=O)N4CCCCC4)ccc3n2)c1	25µM*	-4%
CCCOc1ccc(C(=O)Nc2cccc(NC(=O)c3ccc(Cl)cc3Cl)c2)cc1	?	2%
Cc1ccc(Cn2c(=O)n(Cc3ccc(Cl)cc3)c(=O)c3cccnc32)cc1	5%	0%
COc1ccc(C(=O)N/N=C/c2ccc(OC(=O)c3ccccc3)cc2)cc1	?	0%
CCCSc1nc2c(cnn2-c2ccc(Cl)cc2)c(=O)[nH]1	10µM*	0%
CCOC(=O)c1ccc(NC(=O)C(C)N(c2ccc(OCC)cc2)S(C)(=O)=O)cc1 (stereo unspecified)	3%	-13%
Cc1ccc(OC/C(O)=C(\C#N)c2nc3ccccc3s2)cc1	20µM*	-3%
COc1ccc(-c2oc(NC(C)=O)c(C#N)c2-c2ccc(OC)cc2)cc1	16%	-9%
Cc1ccc(NC(=O)CCS(=O)(=O)c2cc3c4c(c2)CCN4C(=O)CC3)c(C)c1	20%	2%
Cc1ccc2c(c1)-c1c(ssc1=S)C(C)(C)N2C(=O)CSC1=NCCS1	?	-3%
Cc1ccc(Cl)cc1N1CCN(S(=O)(=O)c2ccc3[nH]c4c(c3c2)CCCCC4)CC1	5µM*	0%
N=C1/C(=C/c2cccn2CCOc2ccccc2)C(=O)N=C2SC=C(c3ccccc3)N12	6.3µM*	0%
SMILES	Cruzain noTriton	Cruzain Triton
COc1ccc(C(=O)Nc2ccc(-c3cc4ccccc4oc3=O)c(C)c2)cc1Br	25µM*	-20%
COC(=O)C1(C(=O)OC)C[C@@H]2CON=C2[C@H]1c1ccccc1	7%	-1%
COc1ccc(S(=O)(=O)Nc2ccc3c(c2)N(C(C)=O)CCC3)cc1F	-7%	-1%
O=C(CSc1nc2c([nH]c3ccccc32)c(=O)n1-c1ccccc1)Nc1ccc2c(c1)OCO2	?	-2%
CCC(CC)C(=O)Nc1ccc2nc(SCC(=O)N3c4ccccc4CC3C)sc2c1 (stereo unspecified)	2%	-3%
COc1ccc(N2CCN(C(=O)c3ccc(-c4nc(COc5ccccc5)c(C)o4)cc3)CC2)cc1	3%	-1%
N#C/C(C(=O)NCc1ccccc1)=C1/N=C(NC(=O)c2cccs2)c2ccccc21	25µM*	-4%
COC(=O)c1c(NC(=O)CN2C(=O)NC3(CCc4ccccc4C3)C2=O)sc2c1CCCCC2 (stereo unspecified)	13µM*	-4%
CCC(C)Sc1nc2c(cnn2-c2ccc(C)cc2)c(=O)[nH]1 (stereo unspecified)	20µM*	2%
CC1CCCCC1NC(=O)COC(=O)c1ccccc1NC(=O)c1ccco1 (stereo unspecified)	-1%	3%
